Data: PubChem BioAssay AID485364 (National Center for Advancing Translational Sciences (NCATS), 2010)
The whole screen tested about 360,000 compounds, of which about 11,000 (3.1%) were called active. Roughly 4% stayed inconclusive and do not appear here. Calls come from the whole dose curve; as a rule, active = well fitted inhibition curve with a large enough effect; inconclusive = small, poorly fitted or top-dose-only effect; inactive = no such curve, though single readings can be large or run the other way. This excerpt belongs to a sample that is enriched for actives.

Molecular target: Schistosoma mansoni thioredoxin glutathione reductase (TGR) (UniProt Q962Y6)
Experiment: qHTS Assay for the Inhibitors of Schistosoma Mansoni Peroxiredoxins; note: nearly all actives have a fitted effect of over 60% in size
Conditions: purified TGR, DTNB reduction, TNB absorbance 405 nm; series mostly up to 114 µM; activity change, negative = inhibition: at the top concentration
Outline: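 Kinetic colorimetric format: TGR-catalysed, NADPH-driven DTNB reduction monitored via TNB absorbance. Enzyme dispensed at 20 nM; compound exposure 15 min at room temperature before reaction start.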
% is set by controls: 0 for no effect and ±100 for the full control effect; potency is the fitted concentration of half-maximal effect.

| SMILES | activity change, negative = inhibition | Potency |
| --- | --- | --- |
| Cc1c(NS(=O)(=O)c2ccc(Cl)cc2)c(=O)n(-c2ccccc2)n1C | 1.4% (inactive) |  |
| CCc1nn(CC(=O)Nc2cc(C)cc(C)c2)c(=O)c2cc3sccc3n12 | -2.35% (inactive) |  |
| C=CS(=O)c1sc(Cl)c(N2CCOCC2)c1[N+](=O)[O-] (stereo unspecified) |  | 0.199 µM (active) |
| CCC(c1nnnn1C1CCCC1)N(Cc1cccs1)Cc1cc2cccc(C)c2[nH]c1=O (stereo unspecified) | 3.03% (inactive) |  |
| CC(=O)Nc1ccc(S(=O)(=O)N2CCSCC2)cc1 | 5.01% (inactive) |  |
| COc1ccc(C)cc1N(C)C(=O)c1c(C)oc2ncnc(N3CCOCC3)c12 | 0.0621% (inactive) |  |
| CCc1ccc(S(=O)(=O)c2nnn3c2nc(N2CCN(CC)CC2)c2sccc23)cc1 | 0.202% (inactive) |  |
| CCCS(=O)(=O)c1ncc(Cl)c(C(=O)Nc2scc(-c3ccccc3)c2C(=O)OCC)n1 |  | 2 µM (active) |
| O=C(Cn1ncn2nc(-c3cccs3)cc2c1=O)NCc1cccc(Br)c1 | -14.1% (inactive) |  |
| COc1ccc(CCNC(=O)c2cn(C)c3ccc(S(=O)(=O)N(C)C4CCCCC4)cc3c2=O)cc1OC | 25.8% (inactive) |  |
| CCOc1ccc(OCC)c(Nc2nc3ccccc3n3nnnc23)c1 | 1.06% (inactive) |  |
| COc1cccc(CNc2nccn(-c3ccc(OC)c(OC)c3)c2=O)c1 | 10.1% (inactive) |  |
| CCOc1ccc(-n2c(SCC(=O)NCc3ccccc3)nc3n[nH]c(C)c3c2=N)cc1 | -2.25% (inactive) |  |
| CSc1nc(-c2ccccc2Cl)nc2c1Cc1c(CO)cnc(C)c1O2 | -22.1% (inactive) |  |
| COc1ccccc1-c1cc(C(F)(F)F)nc(S(=O)(=O)CCCC(=O)Nc2cc(C)ccc2O)n1 | -34.7% (inactive) |  |
| Cc1ccc(S(=O)(=O)c2c(Nc3cccc(Cl)c3)sc(C(=O)c3ccc4c(c3)OCO4)c2N)cc1 | -2.28% (inactive) |  |
| COc1ccccc1/C=C/C(=O)NC1CC2CCC1C2 (stereo unspecified) | -1.68% (inactive) |  |
| CC(C)(C)c1ccc(/C=C2\Oc3c(ccc(O)c3CN3CCN(CCO)CC3)C2=O)cc1 |  | 50.1 µM (active) |
| COc1ccc(N2CCN(C3=NS(=O)(=O)C(c4cccc(Br)c4)=C3C)CC2)cc1 | -3.56% (inactive) |  |
| CC(=O)Nc1ccc(NC(=O)CCCNC(=O)c2ccc(Cl)cc2)cc1 | -3.03% (inactive) |  |
| O=S(=O)(NC1CC1)c1ccc(F)c(F)c1 | 6.35% (inactive) |  |
| COc1cc(OC)cc(C(=O)Nc2ccc3nc(Nc4cccc(C(F)(F)F)c4)cc(C)c3c2)c1 | 6.99% (inactive) |  |
| Cc1n[nH]c(=O)c2c(NC(=O)CSc3ccccc3F)oc(C)c12 | -30.9% (inactive) |  |

| SMILES | activity change, negative = inhibition | Potency |
| --- | --- | --- |
| CCOC(=O)c1c(NC(=O)c2ccc(S(=O)(=O)N3CCCC(C)C3)cc2)sc2c1CCN(C(C)C)C2 (stereo unspecified) | -4.43% (inactive) |  |
| CSc1sc(C(=O)NC(=O)NCc2cccnc2)c(C)c1-c1ccon1 | -0.382% (inactive) |  |
| Cc1c(Cl)cnc(NC(=O)COC(=O)c2ccc(S(=O)(=O)NCc3ccco3)cc2)c1Cl |  | 28.2 µM (active) |
| COc1ccc(CCNC(=O)CCCn2c(=O)c3ccccc3n(Cc3ccc(F)cc3Cl)c2=O)cc1OC | 1.2% (inactive) |  |
| COc1ccc(CN(C)C(=O)Cc2c[nH]c3ccccc23)c(OC)c1OC | -1.7% (inactive) |  |
| COC(=O)[C@@]12CCCN1[C@H](c1ccc(-c3ccc(F)cc3)c(OC)c1)[C@H]1C(=O)N(C)C(=O)[C@H]12 | -15% (inactive) |  |
| CCCC[C@]12Cc3cc(OC)c(OC)cc3C(O1)C1=C(CC3(CCCCC3)OC1=O)O2 |  | 11.2 µM (active) |
| C=CCn1c(SCC(=O)NCc2ccccc2)nnc1-c1cc(Br)ccc1O | -22.8% (inactive) |  |
| Cc1c(NC(=O)Nc2cccc([N+](=O)[O-])c2)c(=O)n(-c2ccccc2)n1C | -26.1% (inactive) |  |
| O=C(c1ccco1)N(Cc1nc2ccccc2c(=O)[nH]1)C1CCCC1 | -35.5% (inactive) |  |
| Brc1ccc2c(c1)NC(c1cccnc1)=NC(c1ccccc1)=N2 | -3.69% (inactive) |  |
| CSc1ccc(CCNC(=O)c2ccc3c(c2)nc2n3CCOC2)cc1 | -0.625% (inactive) |  |
| Cc1c2cnn(-c3ccccc3)c(=O)c2c(C)n1C(C)C(=O)Nc1ccc(Br)cc1F (stereo unspecified) | -0.551% (inactive) |  |
| O=C(NC(=S)Nc1cc(C(F)(F)F)ccc1N1CCOCC1)c1ccc(-c2cccc(Cl)c2)o1 | -12.5% (inactive) |  |
| CCCCc1nn2c(=O)cc(COC(=O)c3ccccc3NC(=O)C(C)(C)C)nc2s1 | 0.0611% (inactive) |  |
| COc1cccc(CNC(=O)Cn2c(=O)c3cccn3c3ccc(F)cc32)c1OC | 6.91% (inactive) |  |
| Cn1c(COc2ccccc2C(C)(C)C)nc2ccccc21 | -12.6% (inactive) |  |
| Cc1ccccc1CN1C[C@@H]2C[C@@H](c3ccc4nsnc4c3)N3CCC[C@@]23C1=O | -34% (inactive) |  |
| O=C(NNC(=O)C1CCC1)c1ccccc1 | 49.6% (inactive) |  |
| C(=N\Nc1ccc2ccccc2n1)/c1ccc2c(c1)OCO2 | 0.889% (inactive) |  |
| Cc1ccc(NC(=O)Nc2ccc3oc(C)nc3c2)cc1 | -5.55% (inactive) |  |
| Cc1ccc(C2Nc3cccc4cccc(c34)N2)cc1 |  | 17.8 µM (active) |
| N=C1C(c2nc3ccccc3s2)=C(O)CN1NC(=O)c1ccc([N+](=O)[O-])cc1 |  | 12.6 µM (active) |

| SMILES | activity change, negative = inhibition | Potency |
| --- | --- | --- |
| COc1ccc(Cn2c(=O)n(-c3ccccc3C)c(=O)c3c4c(sc32)CN(C(C)=O)CC4)cc1 | 0.349% (inactive) |  |
| CCCCNC(=O)c1ccc2c(c1)NC(=O)C(C(C)C)N2 (stereo unspecified) | -8.77% (inactive) |  |
| Cc1ccc(Cn2c(C)c3cnn(CC(=O)NCc4ccccn4)c(=O)c3c2C)cc1 |  | 35.5 µM (active) |
| COc1ccccc1C(=O)NN1C(=O)C2C3C=CC(O3)C2C1=O (stereo unspecified) |  | 17.8 µM (active) |
| CCOC(=O)c1c(C)n(S(=O)(=O)c2ccc(C)cc2C)c2ccc(NS(=O)(=O)c3ccc(C)cc3C)cc12 | 2% (inactive) |  |
| COc1cc(OC)c(C(=O)OCC(=O)N2CC(=O)Nc3ccccc32)cc1OC | -5.22% (inactive) |  |
| CCN(CC)c1ccc2oc(=O)c(C)nc2c1 |  | 35.5 µM (active) |
| O=C(/C=C/Sc1ncn[nH]1)c1ccc(Cl)cc1 |  | 0.794 µM (active) |
| COC(=O)c1ccc(CSc2nnc(N)s2)o1 | 0.472% (inactive) |  |
| CCOc1ccccc1C(=O)NCc1ccc2c(c1)CCN2C(=O)c1ccc(F)cc1 | 0.127% (inactive) |  |
| CN1CCN(c2oc(-c3ccc(COc4ccc(Cl)cc4)o3)nc2C#N)CC1 | -0.408% (inactive) |  |
| Cc1cccc(N2CCN(C(=O)CCn3c(=O)c4cccn4c4cccnc43)CC2C)c1 (stereo unspecified) | -0.636% (inactive) |  |
| CC1CCN(CC(=O)c2c[nH]c3ccccc23)CC1 | 2.55% (inactive) |  |
| COc1ccc(C=C(C#N)C#N)c(CSc2ccccn2)c1 |  | 1 µM (active) |
| CC(C)(C)OC(=O)N1CCC(c2c(C(=O)N3CCN(c4cccc(Cl)c4)CC3)cnn2-c2cccc(Cl)c2)CC1 | 14.1% (inactive) |  |
| Cc1c(C(=O)Nc2cccc(Cl)c2)oc2ccc(S(=O)(=O)N3CCOCC3)cc12 | 1.77% (inactive) |  |
| O=C(Nc1ccc(Br)cc1)c1cc2nc(-c3ccccc3)cc(-c3ccccc3)n2n1 | 6.76% (inactive) |  |
| C=CC1C(OC2OC(CO)C(O)C(O)C2O)OC=C(C(=O)OC)C1CC1CC(=O)CC(CC(=O)CCc2ccc(O)cc2)O1 (stereo unspecified) | 0.84% (inactive) |  |
| COc1ccc(-c2cc(C(F)(F)F)nc(S(C)(=O)=O)n2)cc1OC |  | 31.6 µM (active) |
| Cc1cccc(N2C(=O)CC(SC(N)=Nc3ccccc3)C2=O)c1 (stereo unspecified) | -1.48% (inactive) |  |
| CCn1c(SCC(=O)NCc2ccco2)nnc1-c1ccc(N)cc1 | 0.665% (inactive) |  |
| COC(=O)C1=C(C)N(C(C)c2ccccc2)C(=O)/C1=C\c1ccco1 (stereo unspecified) |  | 31.6 µM (active) |
| CCOc1ccc2[nH]c(=O)c(CN(Cc3nnnn3Cc3ccccc3)CC3CCCO3)cc2c1 (stereo unspecified) | -4.32% (inactive) |  |

| SMILES | activity change, negative = inhibition | Potency |
| --- | --- | --- |
| COc1ccc(-c2nc(SCC(=O)N3CCCC3)n[nH]2)cc1 | 8.14% (inactive) |  |
| O=C(COC(=O)c1cnc(Cl)c(Cl)c1)NCc1ccco1 | 7.2% (inactive) |  |
| O=c1c2cccnc2n(Cc2cccc(F)c2)c(=O)n1Cc1ccccc1Cl | 1.91% (inactive) |  |
| CS/C(=C\[N+](=O)[O-])Nc1ccc(C)cc1 |  | 0.316 µM (active) |
| CCOC(=O)C1=C(O)/C(=C/c2ccc(OCC(=O)Nc3ccc(C)cc3)cc2)N=C1C | -27.1% (inactive) |  |
| Cc1nccn1CCCNC(=O)CC1C(=O)NCCN1Cc1ccc(Cl)c(F)c1 (stereo unspecified) | -32.5% (inactive) |  |
| COc1ccc(NC(=O)CCNS(=O)(=O)c2ccc3c(c2)CCCC(=O)N3)cc1Cl | 0.434% (inactive) |  |
| O=C(CSc1nnc(-c2c[nH]c3ccccc23)n1-c1ccc(F)cc1)NCc1ccco1 | -24.4% (inactive) |  |
| Cc1ccc(C)c(N2CCN(C(c3ccccc3)c3nnc(-c4ccccc4)o3)CC2)c1 (stereo unspecified) | 3.88% (inactive) |  |
| Cc1cc(C)c(S(=O)(=O)n2cc(C(C)C(N)C(=O)O)c3ccccc32)c(C)c1 (stereo unspecified) |  | 10 µM (active) |
| CCOc1ccccc1C(=O)Nc1ccc2c(c1)N(C)C(=O)c1ccccc1S2 | -1.15% (inactive) |  |
| O=C(Nc1ccccc1F)C(c1ccccc1)N1Cc2ccccc2C1=O (stereo unspecified) | 1.88% (inactive) |  |
| O=C(NCC(c1ccco1)S(=O)(=O)c1cccs1)c1ccc(F)cc1 (stereo unspecified) |  | 7.08 µM (active) |
| Cc1ccccc1CN1CCNC(=O)C1CC(=O)NCCC1=CCCCC1 (stereo unspecified) | -11.2% (inactive) |  |
| Cc1cc(NC(=O)CCC(=O)N(CC(=O)NC2CCCC2)c2ccc(F)cc2)no1 | -9.59% (inactive) |  |
| COc1ccc2[nH]c(=O)c(CN(Cc3nnnn3CCc3ccccc3)CC3CCCO3)cc2c1 (stereo unspecified) | -3.1% (inactive) |  |
| COc1ccccc1NC(=O)c1cc(S(=O)(=O)NCCc2ccccc2)ccc1F | 1.29% (inactive) |  |
| CC1=C(c2ccc(C)c(C)c2)S(=O)(=O)NC1=NCc1ccccc1Cl | 0.753% (inactive) |  |
| Cc1cccc(-n2ccnc2SCC(=O)Nc2cc(C(F)(F)F)ccc2Cl)c1 | 0.387% (inactive) |  |
| O=C(NCCc1ccc(Cl)cc1)c1ccc2nc(CCc3ccccc3)oc2c1 | 11.9% (inactive) |  |
| O=C(c1ccco1)N1CCN(C(=S)Nc2cc(F)cc(F)c2)CC1 | -32.1% (inactive) |  |
| CCOc1ccc(NC(=O)c2cc(S(=O)(=O)N3CCCC3)c[nH]2)cc1 | 1.37% (inactive) |  |
